Source: PubChem
rRNA inh HTS: reduced GFP signal of wild-type E. coli, primary screen, bacterial rRNA inhibitor project, GFP/RFP fluorescence, OD600, single point; E. coli WT GFP vs humanized-ribosome RFP mutants, 24 h; hits give low values; DMSO median 0, no signal -100; GFP signal change (wild-type ribosome), % (concentration not given with the values); hit rate 1.6% among 350,000; AID 720706, 2013;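 active = significant combined selectivity score with lowered wild-type GFP, culture density cut under 30%, mutant RFP and density less affected; inactive = any of these conditions unmet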
ADAM10 inh: human ADAM10 inhibitors, primary screen, biochemical, QFRET, HTS; Disintegrin and metalloproteinase domain-containing protein 10 (Homo sapiens), O14672; inhibition, % at 7 µM; recombinant ADAM10, EDANS/DABCYL FRET peptide cleavage, 3 h; hit rate 0.62% among 370,000; AID 720582, 2013;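 active = inhibition above a per-campaign cutoff equal to the mean of compounds falling between control-based bounds plus 3 SD, cut at about 20% in these data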
proKLK7 act: proKLK7 zymogen activators, primary screen, biochemical, fluorescence intensity; purified proKLK7, EDANS-DABCYL substrate fluorescence; 100% is mature enzyme control, 0% vehicle; hit rate 0.9% among 370,000; activation, % at 7 µM;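 active = activation above the mean of all tested compounds plus 3 SD, computed per campaign excluding outliers beyond control limits, cut at about 13% in these data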
FGF22 binding: binders of human FGF22 protein, primary screen, FGF22 synaptogenesis inhibitor project, biophysical, thermal shift, single point; recombinant FGF22 thermal shift, SYPRO orange fluorescence; percent of sucrose octasulfate shift, DMSO zero; activity (Tm shift, normalised), % at 9.99 µM; hit rate 1.5% among 340,000;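 active = mean Tm shift, scaled 0 neutral to 100 positive control, at about 1.3% or above, every replicate too, limit read from the data; inconclusive = no clear call, values can overlap the other calls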
ADAM17 inh: ADAM17 inhibitors, primary screen, biochemical, QFRET. inhibition, % at 6.95 µM. recombinant ADAM17, EDANS/DABCYL FRET peptide cleavage. hit rate 0.83% among 370,000. AID 720648, 2013;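 active = inhibition above the mean of compounds lying between control limits plus 3 SD, set per campaign, cut at about 8.5% in these data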
Target sequence (P78536 215-824 limits assumed): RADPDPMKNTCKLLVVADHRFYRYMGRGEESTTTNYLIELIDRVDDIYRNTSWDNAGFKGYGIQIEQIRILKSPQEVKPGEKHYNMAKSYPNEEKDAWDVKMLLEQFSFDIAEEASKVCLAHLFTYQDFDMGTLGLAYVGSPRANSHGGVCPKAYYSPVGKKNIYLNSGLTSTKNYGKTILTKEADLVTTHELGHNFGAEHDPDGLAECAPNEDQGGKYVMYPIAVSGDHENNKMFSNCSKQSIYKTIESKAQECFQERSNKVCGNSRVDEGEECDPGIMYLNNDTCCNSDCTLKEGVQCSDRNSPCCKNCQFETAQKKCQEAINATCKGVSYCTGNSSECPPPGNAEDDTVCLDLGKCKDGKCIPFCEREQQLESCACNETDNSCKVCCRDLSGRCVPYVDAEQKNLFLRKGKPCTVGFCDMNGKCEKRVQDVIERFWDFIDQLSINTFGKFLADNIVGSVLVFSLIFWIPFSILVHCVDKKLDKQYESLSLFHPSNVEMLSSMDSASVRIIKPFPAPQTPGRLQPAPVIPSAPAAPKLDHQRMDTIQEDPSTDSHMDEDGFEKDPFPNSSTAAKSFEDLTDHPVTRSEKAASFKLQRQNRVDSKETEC
AID977621: growth inhibition of wild-type GFP E. coli, dose response, H69 mutant RFP, cherry-pick. shares compounds with rRNA inh HTS. activity change, negative = inhibition at 50 µM. 1,900 tested, under 10 active. E. coli wild-type GFP strain growth, fluorescence, 24 h;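 active = Wild-type ribosome reporter drop at least double the humanized mutant ribosome reporter drop, growth loss under a set limit; inconclusive = no clear call, values can overlap the other calls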;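 also: wild-type GFP and H69 mutant RFP strains grown together 50/50 in each well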
AID977628: E. coli growth inhibition, wild-type GFP versus h24 humanized RFP strain, dose response, h24 mutant RFP vs wild-type GFP, cherry-pick; E. coli WT GFP strain growth, fluorescence, 24 h; 1,900 tested, under 10 active; activity change, negative = inhibition at 50 µM; AID 977628, 2014; shares compounds with rRNA inh HTS;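 active = compound lowering the normal-ribosome reporter at least twice as much as the humanized-ribosome reporter, growth loss under a set limit; inconclusive = no clear call, values can overlap the other calls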;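 also: wild-type GFP and h24 humanized RFP strains co-cultured 1 to 1 per well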
Each line names hits and unclear results; the compound was inactive in the other large screens (follow-up assays come after a bar, where shown). Hits are enriched below; roughly 3.8% of the tested compounds scored in any of these assays.

NCC[C@H]1CC[C@H](NC(=O)c2ccccc2F)[C@H](CO)O1	none (no result: ADAM10 inh, proKLK7 act, FGF22 binding, ADAM17 inh)
O=C(CSCc1ccc(Cl)cc1)NCCSCc1ccco1	none
COC(=O)c1ccc2nc(-c3ccc(F)cc3)c(Cc3cccc(F)c3)n2c1	rRNA inh HTS -23.6 | AID977621 inactive | AID977628 inactive
CCOC(=O)c1c(-c2ccc(OC)cc2)oc2ccc(OCC(N)=O)cc12	none
CNC(=O)C[C@H]1CC[C@@H]2[C@@H](COc3ccc(NC(=O)Nc4ccc(F)c(F)c4)cc3C(=O)N2C)O1	rRNA inh HTS -19.9 (no result: ADAM10 inh, proKLK7 act, ADAM17 inh) | AID977628 inconclusive
COc1ccccc1CNC(=O)C[C@@H]1CC[C@@H]2[C@H](COC[C@H](O)CN2C(=O)Nc2ccc(C(F)(F)F)cc2)O1	none (no result: ADAM10 inh, proKLK7 act, ADAM17 inh)
O=S1(=O)N[C@@H](Cc2ccccc2)COc2cc(N3CCC[C@H]3CO)ccc21	rRNA inh HTS -16.0 | AID977628 inactive
Cc1cccc(S(=O)(=O)Nc2ccc(-c3cn4ccccc4n3)cc2)c1	rRNA inh HTS -32.5 | AID977621 inconclusive
O=S(=O)(Cc1ccc(Cl)cc1)N1CCN(Cc2ccc3c(c2)OCO3)CC1	rRNA inh HTS -20.0 | AID977621 inactive | AID977628 inconclusive
c1ccc(Nc2ccc3c4c(cccc24)CC3)cc1	none (no result: rRNA inh HTS, FGF22 binding)
C/C=C/c1ccc2c(c1)O[C@H](CN(C)Cc1ccccn1)[C@@H](C)CN([C@@H](C)CO)S2(=O)=O	none (no result: ADAM10 inh, proKLK7 act, ADAM17 inh)
CN(C[C@@H]1N[C@H](CO)[C@@H]1c1ccc(C#CCC2CCCC2)cc1)S(C)(=O)=O	none (no result: ADAM10 inh, proKLK7 act, FGF22 binding, ADAM17 inh)
Cc1nonc1C1CCCN1C(=O)c1cc(COc2ccc(F)cc2F)on1 (centres undefined)	rRNA inh HTS -26.8 | AID977621 inconclusive
COC(=O)c1ccsc1NC(=O)c1cccc(OC)c1	rRNA inh HTS -26.9 | AID977621 inactive | AID977628 inactive
Cc1ccc(NC(=O)c2ccccc2F)c(NC(=O)c2ccccc2F)c1	rRNA inh HTS -20.4 | AID977621 inactive | AID977628 inactive
Cn1c(=O)c2c(-c3ccccc3)n(-c3cc([N+](=O)[O-])ccc3N)cc2n(C)c1=O	rRNA inh HTS -14.4 | AID977621 inactive | AID977628 inactive
COc1ccc(C(=O)CSc2nc3ccccc3n2CC(=O)c2ccccc2)cc1	rRNA inh HTS -27.8 | AID977621 inactive | AID977628 inactive
CCOC(=O)[C@@H]1[C@H]2COc3ccccc3[C@H]2N2C(=O)N(c3ccc(C)cc3)C(=O)[C@]12C	none
c1cncc(-c2ccc3ncnc(NCc4ccc5c(c4)OCO5)c3c2)c1	none
COc1ccc(NS(=O)(=O)c2cccc3ccccc23)cc1	rRNA inh HTS -38.7 | AID977621 inactive
O=C(CCl)N1c2ccccc2CCc2ccccc21	none
CCN(CC(=O)Nc1cccc(C#N)c1)CC(=O)Nc1cccc(OC)c1	rRNA inh HTS -22.5 | AID977621 inactive
COc1cccc(NC(=O)N[C@@H]2C=C[C@H](CC(=O)Nc3ccc(-c4ccccc4)cc3)O[C@@H]2CO)c1	none (no result: ADAM10 inh, proKLK7 act, ADAM17 inh)
O=C(CN(CCO)c1ccccc1)Nc1cccc(S(=O)(=O)N2CCCC2)c1	rRNA inh HTS -22.9 | AID977628 inconclusive
C[C@@H]1CCCCO[C@@H](CN(C)Cc2ccc(Cl)c(Cl)c2)[C@@H](C)CN([C@@H](C)CO)C(=O)c2cc(NC(=O)C3CCCCC3)ccc2O1	none (no result: ADAM10 inh, proKLK7 act, ADAM17 inh)
O=S(=O)(c1ccccc1)N1CC2(C1)[C@@H](c1ccccc1)[C@@H](CO)N2CC1CC1	none (no result: ADAM10 inh, proKLK7 act, FGF22 binding, ADAM17 inh)
O=C(NCc1ccc(F)cc1)c1cc(S(=O)(=O)N2CCCCC2)ccc1N1CCOCC1	none (no result: rRNA inh HTS)
CC(C)(C)OC(=O)N1O[C@H]2C=C[C@@H]1C2	none
COc1ccc(S(=O)(=O)N2[C@@H]3CNC[C@H]2C3c2ccc(-c3cccc(C)c3)cc2)cc1 (some centres undefined)	none (no result: ADAM10 inh, proKLK7 act, FGF22 binding, ADAM17 inh)
O=C(CCC1CCCN(C(=O)c2ccsc2)C1)N1CCN(c2ccccn2)CC1 (centres undefined)	rRNA inh HTS -18.5 | AID977621 inactive | AID977628 inactive
CC(=O)Oc1c(Cl)cc(N(C(C)=O)S(=O)(=O)c2ccccc2)c2ccccc12	rRNA inh HTS -36.6 | AID977621 inconclusive
Cc1cc(C)cc(NS(=O)(=O)c2c(C(=O)N3CCCCCC3)c(C)n(C)c2C)c1	rRNA inh HTS -28.8 | AID977621 inactive | AID977628 inactive
O=C(Nc1ccccc1Cl)c1ccc2c(c1)N(Cc1ccc(F)cc1)C(=O)CS2=O (centres undefined)	rRNA inh HTS -23.0 (no result: FGF22 binding) | AID977621 inactive
CCN(C[C@H]1N[C@@](C)(C(=O)OC)[C@H]2C(=O)N(C)C(=O)[C@@H]12)C(=O)c1ccccc1	none
O=C1CCCN1c1ccc([N+](=O)[O-])cc1	rRNA inh HTS -4.0 | AID977621 inconclusive | AID977628 inconclusive
O=C(C[C@@H]1C[C@@H]2c3cc(NC(=O)C4CCC4)ccc3O[C@@H]2[C@H](CO)O1)NCCc1ccccc1	none (no result: ADAM10 inh, proKLK7 act, ADAM17 inh)
COCCCNc1ccn2nc(-c3ccccc3)cc2n1	rRNA inh HTS -19.5 | AID977621 inactive
C[C@@H]1CN([C@@H](C)CO)C(=O)Cc2cc(NC(=O)CCN3CCOCC3)ccc2O[C@@H]1CN(C)S(=O)(=O)c1ccc(F)cc1	none (no result: ADAM10 inh, proKLK7 act, ADAM17 inh)
O=C(NCc1cccs1)c1ccc(Cl)c(S(=O)(=O)N2CCCC2)c1	rRNA inh HTS -19.0 | AID977628 inactive
Cc1c(-n2cc(C(=O)c3cc(F)ccc3O)cc(C#N)c2=O)c(=O)n(-c2ccccc2)n1C	none
CCNC(=O)Nc1ccc2c(c1)C(=O)N(C)[C@H]1CC[C@@H](CC(=O)NCCOC)O[C@@H]1CO2	none (no result: ADAM10 inh, proKLK7 act, FGF22 binding, ADAM17 inh)
CN(C(=O)CN1C(=O)NC2(CCc3ccccc32)C1=O)C1CCCCC1 (centres undefined)	rRNA inh HTS -13.2 | AID977621 inconclusive | AID977628 inactive
C[C@@H]1CN([C@@H](C)CO)C(=O)c2cc(NC(=O)CCCN(C)C)ccc2O[C@H]1CN(C)Cc1ccc2c(c1)OCO2	none (no result: ADAM10 inh, proKLK7 act, ADAM17 inh)
O=C(O)CCn1c(SCc2cccc3ccccc23)nc2ccccc21	rRNA inh HTS -15.8 (no result: FGF22 binding) | AID977621 inactive | AID977628 inconclusive
O=C(CN1CC[n+]2c(-c3cccs3)csc21)c1ccc(-c2ccccc2)cc1	rRNA inh HTS -41.0 | AID977621 inactive | AID977628 inactive
CCOc1ccc(S(=O)(=O)N(C)c2ccc(OCC(=O)NCc3cccnc3)cc2)cc1	rRNA inh HTS -19.5 | AID977621 inactive | AID977628 inactive
